According to PubChem BioAssay AID463173 (ICCB-Longwood Screening Facility, Harvard Medical School, 2010):
In all, about 52,000 compounds went through this assay and about 1,700 (3.3%) were called active. The sample holds actives, similar compounds and a random draw of the others, so the mix is not that of the screen. A number with no mark means an inactive call. Rule as the data show it: active = survival mostly below about 52% (no sharp cut-off); inactive = mostly above about 56%.

Each molecule was assayed on Wild type (assay: growth inhibition of S. aureus wild type versus tarO mutant, primary screen, teichoic acid synthesis inhibitors, RN4220, OD600 (AID 463173)). Details: S. aureus RN4220 wild type/DeltatarO growth, OD600, 18 h, hits give low values, screened at 18.75 µg/mL (by protocol).

SMILES	survival
Cc1cccc(C)c1OCCCCn1c(C2CC(=O)N(c3ccc(F)cc3)C2)nc2ccccc21 (stereo not drawn)	34%
CN(c1ncnc2c1c(-c1ccccc1)cn2-c1cccc(Cl)c1)C1CCCCC1	89%
CC(=O)c1ccc(C(=O)N(Cc2cccnc2)c2nc3c(Cl)cccc3s2)cc1	119%
COc1ccc(-c2nc(Cn3c(SCc4cccc(Cl)c4)nc4ccncc43)c(C)o2)cc1	132%
O=C(Nc1ccc(C(=O)N2CCN(c3cccc(Cl)c3)CC2)cc1)c1nsc2ccccc12	63%
CCCN(CCC)CCCNC(=O)C1CCC(CNS(=O)(=O)c2ccc(NC(C)=O)cc2)CC1 (stereo not drawn)	66%
CC(C)(C)NC(=O)CSc1nc(-c2ccc(F)cc2)cc(C(F)(F)F)n1	78%
Cc1nc2nc(SCC(=O)NCCc3ccc(Cl)cc3)nn2c(C)c1Cc1ccccc1	56%
CCOc1ccccc1N1CC(c2nc3ccccc3n2CCCCOc2ccccc2)CC1=O (stereo not drawn)	73%
Cc1cc(OCCn2c(C3CC(=O)N(Cc4ccc(F)cc4)C3)nc3ccccc32)ccc1Cl (stereo not drawn)	-15% (active)
CCc1ccc(NC(=O)C2CCN(c3nc(-c4ccc(OC)cc4)no3)CC2)cc1	66%
COc1cc(C2c3c(oc4ccc(C)cc4c3=O)C(=O)N2Cc2ccc(F)cc2)ccc1O (stereo not drawn)	83%
CCOc1ccc(-c2cn3c(n2)sc2cc(C(=O)NCCCc4ccccc4)ccc23)cc1	96%
FC(F)(F)c1ccc2c(c1)ncc1c(-c3ccccc3)nn(-c3ccccc3)c12	125%
Cc1cc(C)cc(-n2c(SCC(=O)N3CCCCC3)nc3c([nH]c4ccccc43)c2=O)c1	78%
Cc1cccc(-n2c(-c3ccco3)nc3c(cnn3-c3ccccc3C)c2=O)c1	132%
Cc1ccc(-c2cc(C(=O)NCc3ccccc3)c3c(-c4ccc(C)cc4)[nH]nc3n2)cc1	75%
CCN(c1ccc(OC)cc1)S(=O)(=O)c1ccc2[nH]c(=O)ccc2c1	72%
COc1ccc(NC(=O)c2csc3c2CCCCC3)cc1	72%
Cc1cc(=O)n(Cc2ccccc2)c2c1c(C)nn2C	-3% (active)
O=C(O)C1CCN(C(=O)c2ccc(-c3ccccc3)cc2)CC1	116%
COc1ccc(-c2noc(-c3cccc(OC)c3OC)n2)cc1	-3% (active)
CSc1ncc(C(=O)Nc2ccc(F)cc2F)c(-c2ccccc2)n1	73%
COC(=O)c1cccc(NC(=O)c2nsc3ccccc23)c1	0% (active)

SMILES	survival
CCCCNC(=O)c1nn(-c2ccc(C)cc2)c(=O)c2c1c1ccccc1n2C	79%
COc1cc(OC)c(NC(=O)c2cnn(-c3cccc(Cl)c3C)c2C2CCN(C(=O)OC(C)(C)C)CC2)cc1Cl	53%
CC1=C(C(=O)OC2CCCC2)C(c2c(F)cccc2Cl)CC(=O)N1 (stereo not drawn)	87%
CSc1ncc(C(=O)NCc2ccc(C)cc2)c(C)n1	73%
O=C(CSc1nccn1Cc1ccccc1)Nc1nc2ccccc2s1	121%
Cc1cc(NC(=O)c2ccc(Cl)c(Cl)c2)ccc1NC(=O)c1ccco1	95%
O=C(Nc1nc2c(s1)CCCCCC2)Nc1ccc(F)cc1F	-2% (active)
CCc1nnc2c3ccccc3nc(Nc3cc(C)cc(C)c3)n12	37%
Cc1ccc2onc(CC(=O)Nc3cccc(C(F)(F)F)c3)c2c1	92%
CCOC(=O)c1nnn(-c2nn3nnnc3c3ccccc23)c1C	101%
CCOc1ccc(CN2C(=O)c3ccccc3Sc3ccc(C(=O)NC)cc32)cc1	78%
CC(Sc1nc(-c2ccccc2)cc(C(F)(F)F)n1)C(=O)N1CCCC1 (stereo not drawn)	105%
Cc1ccc(C(C)C)c(OCCCn2c(=O)oc3ccc(C)cc32)c1	-10% (active)
O=C(COc1ccc(Cl)cc1)OCc1cc(=O)n2nc(-c3cccs3)sc2n1	-6% (active)
COc1ccc(COC(=O)c2[nH]c3c(c2C)C(=O)CC(c2ccc(OC)c(OC)c2)C3)cc1 (stereo not drawn)	92%
Cc1cccc(NC(c2cccc(Cl)c2)c2ccc3cccnc3c2O)n1 (stereo not drawn)	4% (active)
CCOC(=O)CN(Cc1ccccc1)C(C(=O)NC1CCCCC1)c1ccc(C)cc1 (stereo not drawn)	-2% (active)
CCCCNC(=O)c1cc2n(n1)CCCN(Cc1ccc(C)cc1)C2=O	0% (active)
Cc1csc2nc(COC(=O)c3cccc(NC(=O)COc4ccc(Cl)cc4)c3)cc(=O)n12	78%
Cc1cccc(CCNC(=O)CN(c2ccc(C(C)C)cc2)S(=O)(=O)c2c(C)nn(C)c2C)c1	87%
COc1cc(NC(=O)C(CCS(C)(=O)=O)N2Cc3ccccc3C2=O)cc(OC)c1OC (stereo not drawn)	14% (active)
CCS(=O)(=O)N1CC(=O)N(c2ccccc2C)C(C)(C(=O)NC2CCCCC2)C1 (stereo not drawn)	82%
Cc1cccc(-c2nc(CCNC(=O)c3ccco3)cs2)c1	-6% (active)
COCCn1c(SCC(=O)c2ccccc2)nc2cc(C(=O)NC3CCCC3)ccc2c1=O	76%

SMILES	survival
CC(=O)N1CCc2cc(S(=O)(=O)NC(Cc3ccccc3)C(=O)Nc3ccc(C)cc3C)ccc21 (stereo not drawn)	74%
CCCNC(=O)c1ccc2c(c1)ncn2-c1ccc(C)cc1C	59%
Cc1ccc(-n2ncc3c(NCC(C)C)ncnc32)c(C)c1	10% (active)
CCOc1ccc(-c2nnc(SCC(=O)NCCc3ccccc3)nc2-c2ccc(OCC)cc2)cc1	73%
C=Cc1ccc(Cn2c(=O)n(CC3CCC(C(=O)NC(C)C)CC3)c(=O)c3sccc32)cc1 (stereo not drawn)	81%
CCOC(=O)c1[nH]c2c(c1Cc1ccccc1C)C(=O)CC(c1ccccc1)C2 (stereo not drawn)	95%
Cc1cccc(Cn2c(COc3ccccc3)nc3ccccc32)c1	-11% (active)
Cc1ccc(NC(=O)C(Cc2c[nH]c3ccccc23)NC(=O)OCC(C)C)cc1 (stereo not drawn)	54%
COc1ccc(-n2c(=O)c3ccccc3n(Cc3cccc(C)c3)c2=O)cc1	75%
CCCCCn1c(=O)[nH]c2cc(C(=O)Nc3ccc(OC)c(OC)c3)ccc2c1=O	74%
CC(=O)c1cc(-c2ccc(F)cc2)n(CC(=O)Nc2cc(C)cc(C)c2)c1C	66%
Cc1ccc(-n2nc(C)c3nc(CCC(=O)Nc4cccc(F)c4)c(=O)n(C)c32)cc1	-6% (active)
O=C(NC1CCCC1)c1ccc2c(=O)n(Cc3ccccc3)c(SCc3ccccc3)nc2c1	83%
COc1cccc(-c2cc(C(=O)N3CCN(c4ccc(F)cc4)CC3)no2)c1	78%
CN(CCO)Cc1ccc2c(c1)OCO2	121%
CCOc1c(Cl)cc(CNc2ccc3[nH]c(=O)[nH]c3c2)cc1OC	88%
CCOc1cccc(C2c3c(-c4cc(C)ccc4O)n[nH]c3C(=O)N2Cc2ccco2)c1 (stereo not drawn)	27%
COc1ccccc1CNc1nc2ccc(C)cc2n2nnnc12	-1% (active)
O=C(Nc1ccccc1)Nc1nnc(SCC(=O)N2CCCCC2)s1	131%
Cc1ccc(OCc2nnc(-c3ccccc3)o2)cc1	77%
CC(C)CSc1oc(-c2ccco2)nc1S(=O)(=O)c1ccc(Br)cc1	27% (active)
COc1cc(OC)c(NC(=O)Cn2cnc3c(nc4n3CCCCC4)c2=O)cc1Cl	59%
CC(C)(C)c1ccc(C(=O)N2CCCC(c3nc4c(nnn4Cc4cccc(F)c4)c(=O)[nH]3)C2)cc1 (stereo not drawn)	17%
CC1Cc2ccccc2N1S(=O)(=O)c1nnc(NC(=O)c2ccccc2)s1 (stereo not drawn)	18%

SMILES	survival
COc1ccc(S(=O)(=O)N2CCC(n3c(C)nc4cccnc43)CC2)cc1Cl	131%
CSc1ncc(C(=O)NCc2ccc(F)cc2)c(-c2ccccc2)n1	87%
COc1ccc(OCCCn2c(C)nc3cc(C)c(C)cc32)cc1	67%
Cc1ccc(-n2cnc3cc(C(=O)NCc4ccccc4Cl)ccc32)c(C)c1	10% (active)
Cc1cccc(-n2cnc3cc(C(=O)NC4CCCCCC4)ccc32)c1	124%
COc1cc2nc(SCc3ccc(Cl)cc3)n3nc(CCn4nc(C)cc4C)nc3c2cc1OC	71%
CC1CCCN(c2nc3c(-c4ccc(Cl)cc4)nnn3c3ccccc23)C1 (stereo not drawn)	83%
COc1ccc(C(=O)Nc2cccc(C(=O)OCc3cc(=O)n4nc(C5CC5)sc4n3)c2)cc1	111%
COc1ccc(OC)c(C2NC(=O)NC(C)=C2C(=O)Nc2ccc(F)cc2)c1 (stereo not drawn)	81%
CCCSc1oc(-c2cccs2)nc1S(=O)(=O)c1ccc(C)cc1	39%
CCc1cccc(NCc2ccccc2-c2nnc(-c3ccccc3Cl)o2)c1	81%
COc1ccc(C(CNC(=O)c2ccc(C)cc2)N2CCOCC2)cc1 (stereo not drawn)	92%
CC1(C)Cc2nc3sc4c(N5CCOCC5)ncnc4c3cc2CO1	97%
Cc1ccccc1NC(=O)Cn1nc(-c2ccccc2)nc(Cc2ccccc2)c1=O	70%
C#CCNc1c2c(nc3nnnn13)CCCC2	104%
COc1ccccc1NC(=O)C1=C(C)Nc2nc(SCc3ccccc3)nn2C1c1ccncc1 (stereo not drawn)	83%
O=C(CSc1ncc(CO)n1Cc1ccccc1)Nc1ccc(C(F)(F)F)cc1	120%
COc1ccc(-c2nnc(SCC(=O)Nc3cccc(C(F)(F)F)c3)s2)cc1	99%
Cc1ccccc1NC(=O)c1c(NC(=O)c2ccco2)sc2c1CCC(C(C)(C)C)C2 (stereo not drawn)	75%
CC1CCN(C(=O)CSc2nc3c([nH]c4ccccc43)c(=O)n2-c2ccccc2)CC1	83%
COCCNC(=O)CSc1nc(-c2ccccc2)[nH]c1-c1ccc(OC)cc1	74%
